SENP8 block-1 – SENP8 protease inhibition. Q96LD8. 330,000 tested, 1.2% active. purified SENP8, Z-RLRGG-aminoluciferin cleavage, luminescence. inhibition, % at 10 µM; in the data active means inhibition above about 50%
TRAIL sens C8 – caspase-8 TRAIL sensitization. NB7+C8 cells + TRAIL, ATPlite viability luminescence. inhibition (viability loss, TRAIL sensitization), % at 10 µM. 360,000 tested, 1% active. AID 624354;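 active means compounds causing at least 50% loss of cell viability in the single-dose screen, relative to plate controls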
PPC-1+TRAIL kill – kills PPC-1 cancer cells in the presence of TRAIL; PPC-1 cells + TRAIL, ATPLite viability luminescence; cell killing (% activity), % at 4 µM or 5 µM; 220,000 tested, 0.41% active;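 active means cell killing above 50% in the first pass at 4 µM, then a duplicate retest at 5 µM averaging 50% or more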;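 further: plate controls were cells with TRAIL plus DMSO for no effect and medium-only wells lacking cells for full effect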
SENP7 inh – SENP7 protease inhibition; Q9BQF6; recombinant SENP7, Z-RLRGG-aminoluciferin luminescence, 40 min; inhibition, % at 5 µM; 330,000 tested, 1.5% active; AID 434973;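 active means inhibition above about 50% at the single test dose, limit read from the data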;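 further: plate controls were DMSO with enzyme for no effect and no enzyme buffer wells for full effect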
Target sequence (Q9BQF6 706-1050 limits assumed): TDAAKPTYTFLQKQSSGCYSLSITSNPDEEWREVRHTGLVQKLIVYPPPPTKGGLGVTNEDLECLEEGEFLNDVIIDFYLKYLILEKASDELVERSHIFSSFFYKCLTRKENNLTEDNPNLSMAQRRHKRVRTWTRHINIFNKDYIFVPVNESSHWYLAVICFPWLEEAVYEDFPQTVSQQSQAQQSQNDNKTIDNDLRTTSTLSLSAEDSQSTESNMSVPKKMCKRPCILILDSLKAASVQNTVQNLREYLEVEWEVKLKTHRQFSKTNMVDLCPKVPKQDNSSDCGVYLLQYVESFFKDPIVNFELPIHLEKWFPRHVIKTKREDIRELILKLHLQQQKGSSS
SENP8 block-2 – SENP8 (human) protease inhibition | Q96LD8 | recombinant SENP8, Nedd8 substrate fluorescence | inhibition, % at 20 µM | 360,000 tested, 0.64% active | AID 602440; in the data active means inhibition mostly above about 40%, no sharp cut-off; inactive means mostly below about 27%
SENP6 block – inhibitors of human SENP6 protease | Q9GZR1 | Recombinant SENP6 catalytic domain, aminoluciferin luminescence | inhibition, % at 10 µM | 330,000 tested, 1.8% active | AID 2599;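 active means inhibition above about 50% at the single tested dose, limit read from the data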;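 further: plate controls were DMSO wells with enzyme for no effect and DMSO wells lacking enzyme for full effect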
SENP8 inh conf – SENP8 (human) inhibition, single concentration confirmation; 1,400 tested, 15% active; inhibition, % at 25 µM; shares compounds with SENP8 block-2; purified SENP8, Nedd8-AMC/pro-Nedd8 cleavage fluorescence, 30 min; in the data active means inhibition mostly above about 39%, no sharp cut-off; inactive means mostly below about 34%
Active calls of the source: *; · = not tested or not shown. Rows were chosen to be rich in hits. Some 3% of all compounds tested hit in one or more screens of this group.

SMILES | SENP8 block-1 | TRAIL sens C8 | PPC-1+TRAIL kill | SENP7 inh | SENP8 block-2 | SENP6 block | SENP8 inh conf
COc1ccccc1N1CCN(/N=C\c2ccccc2)CC1 | -5.8 | -0.3 | · | 7.7 | 10.2 | -6.2 | ·
CC(=O)c1cccc(NC(=O)Cn2nc(-c3ccc(Cl)cc3)ccc2=O)c1 | -5.4 | -1.1 | 8.7 | -6.1 | 6.0 | -14.1 | ·
O=[N+]([O-])c1ccc(NN=C2CC3CCC2C3)c([N+](=O)[O-])c1 (stereo not drawn) | · | 1.5 | · | · | 40.6* | · | -0.8
Cc1nnc(N/N=C/c2cccc(C(F)(F)F)c2)n1N | 2.5 | 1.7 | · | 4.1 | 48.9* | 3.4 | 22.1
CC1C/C(=N/Nc2ccc([N+](=O)[O-])cc2[N+](=O)[O-])CC(C)(C)C1 (stereo not drawn) | -0.4 | 11.4 | 15.6 | -2.7 | 45.5* | 6.3 | 11.6
COc1c(O)cc(O)c2c(=O)cc(-c3ccccc3)oc12 | 3.8 | 14.2 | · | -3.1 | 68.9* | 7.8 | 20.6
CCCCn1c(N)c(N(CCOC)C(=O)CSc2n[nH]c(-c3ccc(C)cc3)n2)c(=O)[nH]c1=O | -3.2 | 0.6 | · | -0.5 | 4.6 | 1.2 | ·
Cc1ccc(CN=Cc2[nH]c3ccc(Br)c(Cl)c3c2O)cc1 | 1.2 | -21.2 | 22.4 | 1.1 | 44.5* | 22.6 | 40.4
O=C(Cc1ccc2c(c1)OCO2)NN=Cc1ccc([N+](=O)[O-])o1 | -14.4 | 13.6 | · | -0.6 | 39.4* | 3.1 | 21.3
CC(=O)c1ccc(NC(=O)CN2CCCC2)cc1 | -8.4 | -10.5 | · | -9.5 | 23.8 | -0.5 | ·
CCOc1ccc(N/C=C/C(=O)c2ccc(C)cc2)c([N+](=O)[O-])c1 | -6.8 | 25.4 | 31.4 | -6.9 | 42.6* | -13.4 | 19.5
Cc1ccc(NC(=S)NNC(=O)c2cn(C)nc2C)cc1 | 1.3 | -1.7 | 11.2 | 0.2 | 42.6* | 4.9 | 12.2
C/C(=N\NC(=O)c1cc(C)nc2ccccc12)c1ccco1 | 1.0 | -3.7 | 18.4 | -7.0 | 8.9 | -1.2 | ·
N#Cc1ncc(C(F)(F)F)cc1Sc1ccc(N)cc1 | 4.0 | 3.7 | 18.9 | 4.9 | 44.6* | -11.3 | 24.4
CCC(=O)NC(c1ccc(C)cc1)c1ccc2cccnc2c1O (stereo not drawn) | 5.4 | 23.0 | · | 4.9 | 5.9 | -6.2 | ·
O=c1c2ccccc2c(C=NCc2ccccn2)c(O)n1-c1ccccc1 | -4.5 | 9.8 | 17.4 | -10.4 | 25.8* | 16.9 | -14.5
CCn1cc(Br)c(C(=O)NC(=S)Nc2ccc(C(=O)OC)cc2)n1 | 7.2 | -10.3 | 19.6 | 2.6 | 18.9 | -5.8 | ·
COc1cc(SC)ccc1C(=O)Nc1cccc(C)n1 | 27.1 | 43.5 | · | 44.5 | 15.4 | -19.4 | ·
O=C(CCO)c1ccc(O)cc1 | 7.1 | 4.0 | -2.2 | -4.8 | 44.4* | -2.8 | 9.7
O=C1NC(=Nc2ccccc2Cl)S/C1=C\c1ccc(C(=O)O)cc1 | 28.6 | 3.0 | · | 12.6 | 19.5 | 29.8 | ·
COc1ccc(NC(=O)c2cccc(S(=O)(=O)N3CCOCC3)c2)cn1 | 5.6 | -5.9 | -8.0 | 0.5 | 79.6* | -2.8 | 5.3
Cn1c(=O)n(Cc2ccc(F)cc2)c(=O)c2c1nc1n2CCCN1C1CCCCC1 | -3.9 | 21.1 | -1.1 | 5.4 | 34.4 | 3.7 | ·
COc1cccc(N2C(=O)C(CC(=O)Nc3ccc(F)cc3)N(C3CCCCC3)C2=O)c1 (stereo not drawn) | 7.6 | 2.4 | 4.8 | -2.0 | 45.6* | -0.6 | 5.1
CC[C@]12c3[nH]c4ccc(OC)cc4c3CCN1C(=O)C(CC(=O)NCc1cccc(C(F)(F)F)c1)C[C@@H]2C(=O)N1CCN(C(=O)c2ccco2)CC1 (stereo partly drawn) | · | -15.3 | · | 14.3 | 3.5 | · | ·
COc1cccc(-n2c(SCC(=O)NC3CC3)nc3ccccc3c2=O)c1 | · | 1.3 | · | · | 3.3 | · | ·
COc1cccc(OCCNc2cc(N3CCCCC3)ccc2[N+](=O)[O-])c1 | -2.6 | 5.9 | -26.4 | -1.2 | 60.3* | -5.1 | 15.8
COc1cccc(OC)c1C(=O)NC(=S)N1CCCCC1c1cccnc1 (stereo not drawn) | -0.2 | -6.5 | · | 2.5 | 51.8* | 10.5 | 15.7
CC1=NN(c2ccc(S(=O)(=O)O)cc2C)C(=O)C1 | -4.0 | 0.5 | 10.8 | 2.2 | 68.6* | 6.4 | 10.9
Cc1[nH]c2c(C)cccc2c(=O)c1Br | -4.9 | 37.8 | 20.4 | -1.5 | 22.1 | 1.9 | ·
CC(=O)OCCNc1cc(SCc2ccco2)c2nonc2c1[N+](=O)[O-] | · | 3.9 | 30.7 | · | 76.5* | · | 9.9

Source: PubChem BioAssay
